According to PubChem BioAssay (Tox21):
Records with an inconclusive call do not appear. Where a call stands in place of a potency, no number is given. The source made the active and inactive calls. The call rests on the fitted dose curve.

Biological target: Beta-2 adrenergic receptor (Homo sapiens) (UniProt P07550)
Assay: Adrenergic beta2 receptor (ADRB2) small molecule agonists, cell-based qHTS assay (AID 1963593);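 further: CHO cells stably overexpressing human ADRB2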
Outline: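 CHO cells stably over-expressing ADRB2 were plated overnight at 37C, then dosed with compounds plus a stimulation mix containing 100uM IBMX and 25uM Ro-20-1724 for 0.5hr at room temperature. cAMP was measured by HTRF competition, 1hr.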

Chain of Beta-2 adrenergic receptor (Homo sapiens) (P07550 whole entry, looked up): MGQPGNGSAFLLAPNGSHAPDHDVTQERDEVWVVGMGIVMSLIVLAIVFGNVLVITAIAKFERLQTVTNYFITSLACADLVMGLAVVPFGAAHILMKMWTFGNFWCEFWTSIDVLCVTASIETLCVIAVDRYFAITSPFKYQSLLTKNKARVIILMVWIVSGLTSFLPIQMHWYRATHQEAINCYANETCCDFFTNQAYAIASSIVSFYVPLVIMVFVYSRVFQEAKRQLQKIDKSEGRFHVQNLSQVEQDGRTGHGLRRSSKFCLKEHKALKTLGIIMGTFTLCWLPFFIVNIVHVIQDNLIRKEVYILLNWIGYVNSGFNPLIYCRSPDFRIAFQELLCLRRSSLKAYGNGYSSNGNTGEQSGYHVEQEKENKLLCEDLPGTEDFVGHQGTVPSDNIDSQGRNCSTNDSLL

| Compound | Potency |
| --- | --- |
| CCc1cccc(CC)c1NC(=O)C(=O)O | inactive |
| O=C(O)c1ccc([N+](=O)[O-])cc1 | inactive |
| CC(C)C(=O)C(C)C | inactive |
| Cc1nc(-c2ccc3c(c2)CCN(CCC2CCC(NC(=O)/C=C/c4ccc(F)cc4)CC2)CC3)no1 (stereo unspecified) | inactive |
| CN(C)Cc1ccccc1O | inactive |
| CCCCCCCCOC(=O)CCCCCCCCC(=O)OCCCCCCCC | inactive |
| O=C(OCCOCCO)c1ccccc1Nc1cccc(C(F)(F)F)c1 | inactive |
| CCC(=O)OCc1ccc(OC)cc1 | inactive |
| C=C(C)[C@@H]1CCC2=CCC[C@@H](C)[C@]2(C)C1 | inactive |
| CC(=O)c1cccc([N+](=O)[O-])c1 | inactive |
| COCCCOc1cc(C[C@@H](C[C@H](N)[C@@H](O)C[C@H](C(=O)NCC(C)(C)C(N)=O)C(C)C)C(C)C)ccc1OC | inactive |
| CCOCOCC | inactive |
| C=COCCCC | inactive |
| NC(=O)CCCCC(N)=O | inactive |
| CCOCCOCCOCCO | inactive |
| CC(=N\O)/C(C)=N/O | inactive |
| O=S(=O)(O)c1cccc2c(S(=O)(=O)O)cccc12 | inactive |
| CCC1COC(=O)O1 (stereo unspecified) | inactive |
| Cc1ccc(S(=O)(=O)NC(=O)NC2CCCC2)cc1 | inactive |

| Compound | Potency |
| --- | --- |
| CCCc1cc(C(N)=S)ccn1 | inactive |
| O=C1NCCN1CCO | inactive |
| O=C(O)c1cccc(Cl)c1Cl | inactive |
| CCc1c(Br)c(Br)c(Br)c(Br)c1Br | inactive |
| NC(=O)NC1N=C([O][Al])NC1=O (stereo unspecified) | inactive |
| CCc1ccc(C=O)cc1 | inactive |
| C[N+](C)(C)CC[N+]1(C)Cc2c(Cl)c(Cl)c(Cl)c(Cl)c2C1 | inactive |
| CCCC(C)CO (stereo unspecified) | inactive |
| C/C(=C1\CCOC(=O)S1)N(C=O)Cc1cnc(C)nc1N | inactive |
| Nc1ccc2c(S(=O)(=O)O)cccc2c1S(=O)(=O)O | inactive |
| O=C(O)CNC(=O)c1ccc(CO)o1 | inactive |
| NCC1CCCC(CN)C1 (stereo unspecified) | inactive |
| CO[Si](CCCCl)(OC)OC | inactive |
| Cc1ccc(-c2ccccc2)cc1 | inactive |
| CCCO[Si](OCCC)(OCCC)OCCC | inactive |
| C=C(C)C(=O)OCCC(F)(F)C(F)(F)C(F)(F)C(F)(F)C(F)(F)C(F)(F)F | inactive |
| CCCCCCCCCCCC[N+](C)(C)CCCS(=O)(=O)[O-] | inactive |
| CO[Si](OC)(OC)c1ccccc1 | inactive |
| CCOCCOCCOCC | inactive |

| Compound | Potency |
| --- | --- |
| CC(=O)C1(C)CC2=C(CCCC2(C)C)CC1C (stereo unspecified) | inactive |
| O=c1cccc[nH]1 | inactive |
| C1CCSC1 | inactive |
| CCOC(=O)c1ccc(O)c(O)c1 | inactive |
| OCc1c2ccccc2cc2ccccc12 | inactive |
| NCc1cccc(CN)c1 | inactive |
| CCCCOCCOCCOCCO | inactive |
| ClC/C=C\CCl | inactive |
| CCOC(=O)NCCC[Si](OCC)(OCC)OCC | inactive |
| O=C(O)c1cc(O)c(O)c(O)c1 | inactive |
| CSc1ccc(C(=O)c2[nH]c(=O)[nH]c2C)cc1 | inactive |
| COC(/C=C(\C)CCC=C(C)C)OC | inactive |
| CCOC(=O)O[C@]1(C(=O)OCCl)CC[C@H]2[C@@H]3CCC4=CC(=O)C=C[C@]4(C)[C@H]3[C@@H](O)C[C@@]21C | inactive |
| CC1(C)C(O)C(C)(C)C1O (stereo unspecified) | inactive |
| O=C(NCN1CCOCC1)c1cnccn1 | inactive |
| Cc1onc(-c2ccccc2)c1C(=O)Cl | inactive |
| CC(C)C(=O)O | inactive |
| NCCNCCN | inactive |
